Among all 330,000 compounds or so, about 520 (0.16%) were called active.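 How the source made its calls: active means inhibition of at least 50% in every replicate; inconclusive means best replicate reaches 50% inhibition but some replicates fall short; inactive means the rest.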 The entries come from a sample that favours actives as a whole.
Biological target: Histone acetyltransferase RTT109 (Candida albicans (strain SC5314 / ATCC MYA-2876)) (UniProt Q5AAJ8)
Assay: Rtt109-Vps75 histone acetyltransferase blockade – biochemical, ThioGlo CoA-SH fluorescence, plate reader, primary screen (AID 540336)
Settings: purified Rtt109/Vps75, ThioGlo CoA-SH fluorescence, 4 h; at 34.9 µM; hits give high values

Sequence of Histone acetyltransferase RTT109 (Candida albicans (strain SC5314 / ATCC MYA-2876)) (Q5AAJ8 whole entry, looked up): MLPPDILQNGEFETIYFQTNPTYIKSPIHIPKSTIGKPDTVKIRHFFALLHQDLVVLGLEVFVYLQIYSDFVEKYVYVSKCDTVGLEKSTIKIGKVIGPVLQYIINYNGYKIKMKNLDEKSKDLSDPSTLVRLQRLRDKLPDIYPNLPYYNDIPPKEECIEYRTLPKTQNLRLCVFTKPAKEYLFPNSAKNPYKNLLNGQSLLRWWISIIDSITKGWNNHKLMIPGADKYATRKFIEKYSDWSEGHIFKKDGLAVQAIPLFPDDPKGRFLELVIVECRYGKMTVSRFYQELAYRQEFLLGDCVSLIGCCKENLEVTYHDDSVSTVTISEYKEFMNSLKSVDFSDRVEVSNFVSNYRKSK

Row | Compound | inhibition
1 | CC(=O)OC1C2(CC3N4C(=O)C5(CO)SSC4(CC31O)C(=O)N5C)OC(C)C(C)(C)C2=O (stereo not given) | -1.66% (inactive)
2 | CCC(C)(O)C(=O)OC1C(=O)OC2CC3C(C)=CC(=O)C(O)C3(C)C3C4(O)OCC23C1C(C)C4O (stereo not given) | 11.1% (inactive)
3 | CCCCCCCCCCCCn1ccc(=N)cc1 | 64.2% (active)
4 | O=C(c1ccccc1)C(O)(CN1CCCCC1)c1ccccc1 (stereo not given) | -0.455% (inactive)
5 | COC1C(O)C(C)OC(OC2CCC3(C=O)C(CCC4C3CCC3(C)C(C5=CC(=O)OC5)CCC43O)C2)C1O (stereo not given) | 9.01% (inactive)
